Assay results published in the antibiotic and cytotoxicity screens of Wong et al. (2023).
Screen size: about 39,000 compounds; about 3,300 (8.5%) were called active. This excerpt belongs to a sample that is enriched for actives.

System: HepG2
Experiment: cytotoxicity call (relative viability < 0.9)
Details: 10 µM

SMILES | cytotoxicity call
C[C@@H]1CCCCO[C@@H](CN(C)C(=O)CCCN(C)C)[C@H](C)CN([C@@H](C)CO)C(=O)c2cc(N(C)C)ccc2O1 | inactive
COc1ccc(NC(=O)Nc2ccc3c(c2)C(=O)N([C@H](C)CO)C[C@@H](C)[C@H](CN(C)C(=O)C2CCCCC2)OCCCC[C@@H](C)O3)cc1 | active
C[C@@H]1CN([C@@H](C)CO)C(=O)c2cc(NS(=O)(=O)c3cccs3)ccc2O[C@@H]1CN(C)S(=O)(=O)c1cn(C)cn1 | inactive
COc1ccc(S(=O)(=O)Nc2ccc3c(c2)C(=O)N([C@@H](C)CO)C[C@@H](C)[C@@H](CN(C)Cc2ccc(Cl)c(Cl)c2)OCCCC[C@@H](C)O3)cc1 | active
COc1ccc(NC(=O)Nc2cccc3c2O[C@@H](CN(C)Cc2ccc(C(F)(F)F)cc2)[C@@H](C)CN([C@H](C)CO)C3=O)cc1 | inactive
C[C@@H]1CN([C@H](C)CO)C(=O)c2cc(C#C[C@@H](C)O)cnc2O[C@@H]1CN(C)C(=O)CN1CCOCC1 | inactive
C[C@@]12CC[C@@H]3c4ccc(O)cc4C[C@H](CCCCCCCCC[S@@](=O)CCCC(F)(F)C(F)(F)F)[C@@H]3[C@@H]1CC[C@@H]2O | inactive
COc1cccc(S(=O)(=O)Nc2ccc3c(c2)[C@@H]2C[C@@H](CC(=O)NCCc4ccccc4)O[C@@H](CO)[C@@H]2O3)c1 | inactive
COc1ccc(S(=O)(=O)N(C)C[C@H]2OCCCC[C@@H](C)Oc3ccc(NC(=O)Nc4ccc5c(c4)OCO5)cc3C(=O)N([C@@H](C)CO)C[C@@H]2C)cc1 | active
CC(C)(O)CC(=O)NCCn1ccc2ncnc(Nc3ccc(Oc4cccc(C(F)(F)F)c4)c(Cl)c3)c21 | inactive
COc1ccc(NC(=O)N(C)C[C@H]2Oc3c(NC(=O)c4cnccn4)cccc3C(=O)N([C@H](C)CO)C[C@H]2C)cc1 | inactive
C[C@H](CO)N1C[C@H](C)[C@H](CN(C)Cc2ccccc2)OCc2ccccc2-c2c(n(C)c3ccccc23)C1=O | inactive
CCCCCCC#C[Si](O[C@H](c1ccccc1)c1cn(Cc2cccc(Cl)c2)nn1)(C(C)C)C(C)C | inactive
COc1ccc(NC(=O)Nc2ccc3c(c2)[C@H]2C[C@H](CC(=O)NCC(F)(F)F)O[C@H](CO)[C@H]2O3)cc1 | inactive
O=C(CCc1cn(-c2ccc(C[C@H]3C(=O)O[C@@H](Cc4ccccc4)[C@H]4[C@@H]5C=CCCC=C5CN43)cc2)nn1)NO | inactive
CC[C@H](C)[C@H]1O[C@]2(CC[C@@H]1C)C[C@@H]1C[C@@H](C/C=C(\C)[C@@H](O[C@H]3C[C@H](OC)[C@@H](O[C@H]4C[C@H](OC)[C@@H](O)[C@H](C)O4)[C@H](C)O3)[C@@H](C)/C=C/C=C3\CO[C@@H]4[C@H](O)C(C)=C[C@@H](C(=O)O1)[C@]34O)O2 | active
C[C@@H]1CN([C@H](C)CO)C(=O)c2cc(NC(=O)c3ccccc3)ccc2O[C@@H](C)CCCCO[C@@H]1CN(C)CC1CCCCC1 | inactive
CCCCN1CC=C[C@@]23O[C@@H]4C=CCCOC(=O)[C@@H]4[C@H]2C(=O)N([C@@H](C)CO)[C@@H]3C1=O | inactive
C[C@@H]1CN([C@H](C)CO)C(=O)c2cccc(NC(=O)Nc3ccc(C(F)(F)F)cc3)c2O[C@H]1CN(C)C(=O)Nc1cccc2ccccc12 | active
Cc1noc(C)c1NC(=O)N(C)C[C@H]1OCCCC[C@@H](C)Oc2ccc(NC(=O)Nc3ccccc3)cc2C(=O)N([C@@H](C)CO)C[C@H]1C | inactive
O=C(O)CC(O)(CC(=O)O)C(=O)O [listing 2 of 2 here] | inactive
C[C@H](O)C#Cc1ccc2c(c1)O[C@@H](CN(C)C(=O)c1ccccc1)[C@@H](C)CN([C@H](C)CO)S2(=O)=O | inactive
COCCOC(=O)N1C(=O)[C@@]2(c3cc(C#CC4(O)CCCCCC4)ccc31)[C@H](c1ccccc1OCCO)N1[C@H](c3ccccc3)[C@H](c3ccccc3)OC(=O)[C@H]1[C@@H]2C(=O)N1CCc2cc(OC)c(OC)cc2C1 | inactive
C[C@@H]1CN([C@H](C)CO)C(=O)c2cc(NS(=O)(=O)c3ccc(Cl)cc3)ccc2O[C@@H]1CN(C)Cc1ccc(Cl)c(Cl)c1 | active
C[C@@H]1CN([C@H](C)CO)C(=O)c2cccc(NC(=O)C3CCCCC3)c2O[C@@H]1CN(C)Cc1ccc(Oc2ccccc2)cc1 | inactive

SMILES | cytotoxicity call
c1ccc2c([C@@H]3CCCN3)cccc2c1 | inactive
C[C@@H]1CN([C@H](C)CO)C(=O)Cc2cc(NC(=O)Nc3ccc(C(F)(F)F)cc3)ccc2O[C@@H]1CN(C)Cc1ccc(Cl)c(Cl)c1 | active
COc1ccc([Si](C)(C)[C@H]2[C@H](CCn3cc([C@H](O)c4ccccc4)nn3)O[C@@]3(C(=O)N(Cc4ccc(N5C(=O)c6cccc7cccc5c67)cc4)c4ccccc43)[C@@H]2C)cc1 | inactive
O=C(O)CC(O)(CC(=O)O)C(=O)O [listing 1 of 2 here] | inactive
Cc1noc(C)c1S(=O)(=O)Nc1ccc2c(c1)CC(=O)N([C@H](C)CO)C[C@@H](C)[C@H](CN(C)Cc1ccc3c(c1)OCO3)O2 | inactive
COc1ccc(NC(=O)Nc2ccc3c(c2)C(=O)N([C@H](C)CO)C[C@H](C)[C@@H](CN(C)S(=O)(=O)c2ccc(C)cc2)OCCCC[C@H](C)O3)cc1 | inactive
CCOC(=O)N[C@@H]1CC(=O)N(C2CC2)C1 | inactive
COc1ccc(NC(=O)Nc2ccc3c(c2)CC(=O)N([C@@H](C)CO)C[C@@H](C)[C@@H](CN(C)CC2CCCCC2)O3)cc1 | inactive
C[C@@H]1CN([C@@H](C)CO)S(=O)(=O)c2ccc(C#CCN(C)C)cc2O[C@H]1CN(C)C | inactive
C[C@@H]1CN([C@@H](C)CO)C(=O)Cc2cc(NC(=O)NC3CCCCC3)ccc2O[C@H]1CN(C)Cc1ccc(Cl)c(Cl)c1 | inactive
C[C@H](CO)N1C[C@H](C)[C@@H](CN(C)C(=O)Nc2ccc(C(F)(F)F)cc2)Oc2ccc(NS(C)(=O)=O)cc2C1=O | inactive
COc1ccc2c(c1)OCC(Cc1ccc(O)c(OC)c1)C2=O (centres undefined) | inactive
O=C(N[C@H](c1ccc(F)cc1)c1ccc2ccccc2n1)C1CCN(CCOc2ccc(Cl)cc2)CC1 | inactive
Cc1ccc(S(=O)(=O)N(C)C[C@H]2Oc3ccc(NS(=O)(=O)c4ccccc4)cc3CC(=O)N([C@H](C)CO)C[C@@H]2C)cc1 | inactive
COCC(=O)N1C[C@H](C)[C@H](OC)CN(C)C(=O)c2cc(NC(=O)c3ccc(F)cc3)ccc2OC[C@@H]1C | inactive
O=C(C[C@H]1C[C@@H]2c3cc(NS(=O)(=O)c4ccc(F)cc4)ccc3O[C@@H]2[C@@H](CO)O1)NCc1ccc(Oc2ccccc2)cc1 | active
Cc1ccc(S(=O)(=O)N(C)C[C@H]2Oc3ccc(NC(=O)CCN4CCOCC4)cc3CC(=O)N([C@@H](C)CO)C[C@@H]2C)cc1 | inactive
Cc1noc(C)c1NC(=O)Nc1ccc2c(c1)C(=O)N([C@H](C)CO)C[C@H](C)[C@H](CN(C)S(=O)(=O)c1cccs1)OCCCC[C@@H](C)O2 | inactive
COc1ccc(S(=O)(=O)Nc2ccc3c(c2)C(=O)N([C@H](C)CO)C[C@H](C)[C@H](CN(C)S(=O)(=O)c2cn(C)cn2)O3)cc1 | inactive
Cc1ccc(S(=O)(=O)N(C)C[C@H]2OCCCC[C@H](C)Oc3ccc(NC(=O)NC4CCCCC4)cc3C(=O)N([C@@H](C)CO)C[C@@H]2C)cc1 | inactive
O=C(O)c1csc2c1CCCCC2 | inactive
NCCN1CCOCC1 | inactive
N[C@@H]1CC[C@@H](c2ccc(Cl)c(Cl)c2)c2ccccc21 | active
COc1cccc(S(=O)(=O)N(C)C[C@H]2Oc3ncc(C#CC(C)C)cc3C(=O)N([C@H](C)CO)C[C@@H]2C)c1 | inactive
O=C(C[C@H]1CC[C@H](NC(=O)c2cccnc2)[C@H](CO)O1)NCCN1CCCCC1 | inactive

SMILES | cytotoxicity call
Cc1cc(-c2ccc(N=Nc3ccc4c(S(=O)(=O)[O-])cc(S(=O)(=O)[O-])c(N)c4c3O)c(C)c2)ccc1N=Nc1ccc2c(S(=O)(=O)[O-])cc(S(=O)(=O)[O-])c(N)c2c1O.[Na+].[Na+].[Na+].[Na+] | active
C[C@@H]1CCCCO[C@@H](CN(C)C(=O)NC2CCCCC2)[C@@H](C)CN([C@@H](C)CO)C(=O)c2cc(NS(=O)(=O)c3cccs3)ccc2O1 | inactive
C1=C(c2ccccc2)CC(c2ccccc2)=NN=C1c1ccccc1 | inactive
Cn1cnc(S(=O)(=O)N[C@@H]2CC[C@@H](CC(=O)Nc3ccccc3)O[C@H]2CO)c1 | inactive
NCCc1c(C(=O)O)[nH]c2ccc(Br)cc12 | inactive
C[C@@H]1CN([C@H](C)CO)C(=O)c2c(c3ccccc3n2C)-c2ccccc2CO[C@H]1CN(C)Cc1cccc(F)c1 | inactive
O=C(C[C@H]1C[C@H]2c3cc(NC(=O)NC4CCCC4)ccc3O[C@H]2[C@H](CO)O1)NCc1ccc(Oc2ccccc2)cc1 | active
COCCOC(=O)N1C(=O)[C@@]2(c3ccccc31)[C@H](c1ccc(O)cc1)N1[C@H](c3ccccc3)[C@H](c3ccccc3)OC(=O)[C@H]1[C@@H]2C(=O)N1CCc2cc(OC)c(OC)cc2C1 | inactive
CS(=O)(=O)N1CCS(=O)(=O)[C@H]2CCN(CC3CC3)CC[C@@H]21 | inactive
O=C(NC[C@@H](O)CO)[C@]1(Cc2ccccc2)N=C(c2ccc(OCCCO)cc2)O[C@@H]1c1ccccc1 | inactive
CN(C)C1CCN(C(=O)c2cnc(-c3noc4cc(-c5cccc(C(F)(F)F)c5)ccc34)s2)CC1 | active
COCCNC(=O)C[C@H]1CC[C@H]2[C@@H](COC[C@H](O)CN2C(=O)Nc2ccccc2OC)O1 | inactive
CC(C)CC#Cc1cnc2c(c1)C(=O)N([C@@H](C)CO)C[C@@H](C)[C@@H](CN(C)C(=O)c1ccc3c(c1)OCO3)O2 | inactive
COc1cc(O)c2c(=O)c(OC)c(-c3ccc(OC)c(OC)c3)oc2c1 | inactive
C[C@@H]1CN([C@@H](C)CO)C(=O)c2cccc(NC(=O)Nc3ccccc3)c2O[C@H]1CN(C)Cc1ccc(Oc2ccccc2)cc1 | inactive
C[C@@H]1CN([C@H](C)CO)C(=O)c2cc(NC(=O)NC3CCCCC3)ccc2O[C@H]1CN(C)Cc1ccc(Cl)c(Cl)c1 | inactive
C[C@@H]1CN([C@H](C)CO)C(=O)c2cc(NC(=O)Nc3ccc(F)cc3)ccc2O[C@@H](C)CCCCO[C@@H]1CN(C)Cc1ccc(C(=O)O)cc1 | inactive
CC(O)C(=O)[O-].[NH4+] (centres undefined) | inactive
C[C@H](CO)N1C[C@H](C)[C@@H](CN(C)C(=O)Nc2cccc3ccccc23)Oc2c(NC(=O)c3nc4ccccc4s3)cccc2C1=O | active
O=C(C[C@@H]1CC[C@H]2[C@@H](COC[C@@H](O)CN2C(=O)c2cccnc2)O1)NCC1CC1 | inactive
C[C@@H]1CN([C@H](C)CO)C(=O)c2cc(C#Cc3cccnc3)cnc2O[C@H]1CN(C)S(=O)(=O)c1ccccc1F | inactive
C[C@@H]1CN([C@@H](C)CO)C(=O)c2cc(NS(=O)(=O)c3ccc(Cl)cc3)ccc2O[C@@H](C)CCCCO[C@@H]1CN(C)S(=O)(=O)c1cccs1 | inactive
CS(=O)(=O)c1ccc(C(O)C(CO)NC(=O)C(Cl)Cl)cc1 (centres undefined) | inactive
C[C@@H]1CN([C@@H](C)CO)C(=O)c2cccc(NS(C)(=O)=O)c2O[C@H]1CN(C)C(=O)Nc1ccc(F)cc1 | inactive
